Here are results for 1 compound from PubChem BioAssay AID977627 (Broad Institute, 2014).

The test is described as follows: growth inhibition of wild-type RFP versus H38-humanized GFP E. coli, dose response, H38 mutant GFP vs wild-type RFP, cherry-pick (AID 977627). As to conditions: E. coli H38 humanized ribosome GFP strain, fluorescence, 24 h; activity: measured here: wild-type RFP strain growth, at 50 µM, stronger effect = lower value; series mostly up to 50 µM.

Records with an inconclusive call do not appear. The source made the active and inactive calls. How the calls were made is not given here.

For the compound `O=C(COC(=O)c1cccc(O)c1)Nc1ccc(Cl)cc1C(=O)c1ccccc1`, the activity is -8.13% and the outcome is “inactive”.
